# Assay results as given in PubChem BioAssay AID1159580 (chemical genetic matrix, 2015).
# About 2,000 (36%) of roughly 5,500 compounds were called active. Not shown: some 18% with an inconclusive outcome. This is one part of the list. Unmarked numbers belong to inactive results. Cut-off read from the data, not from the text of the source: active = normalized growth mostly below about 0.91 (no sharp cut-off); inconclusive = no clear call, values can overlap the other calls; inactive = mostly above about 0.92.
# Assay: chemical genetic growth profiling, strain panel (AID 1159580);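 note: tested at 20 µM; growth read once vehicle control cultures reached saturation at 30 °C; 1 = growth at the plate median or of vehicle wells; lower values mean less growth of the strain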
# Details: S. cerevisiae deletion strains, growth OD
smiles,measurement,setting,value
Cc1cn[nH]c1,normalized growth,"locus YAL021C, strain ccr4, hits give low values",1.05
same,normalized growth,"locus YAL026C, strain drs2, hits give low values",1.02
same,normalized growth,"locus YAL030W, strain snc1, hits give low values",1.03
same,normalized growth,"locus YAL040C, strain CLN3, hits give low values",0.992
same,normalized growth,"locus YBL061C, strain skt5, hits give low values",1.02
same,normalized growth,"locus YBR009C, strain hhf1, hits give low values",1.02
same,normalized growth,"locus YBR023C, strain chs3, hits give low values",1.03
same,normalized growth,"locus YBR171W, strain sec66, hits give low values",1.04
same,normalized growth,"locus YBR231C, strain swc5, hits give low values",1.04
same,normalized growth,"locus YBR279W, strain paf1, hits give low values",1.02
same,normalized growth,"locus YCL011C, strain gbp2, hits give low values",1.02
same,normalized growth,"locus YCL016C, strain dcc1, hits give low values",1.02
same,normalized growth,"locus YCL061C, strain MRC1 (second series), hits give low values",0.99
same,normalized growth,"locus YCL069W, strain vba3, hits give low values",1.03
same,normalized growth,"locus YCR088W, strain abp1, hits give low values",1.01
same,normalized growth,"locus YDL005C, strain med2, hits give low values",1.03
same,normalized growth,"locus YDL040C, strain nat1, hits give low values",1.01
same,normalized growth,"locus YDR001C, strain nth1, hits give low values",1.01
same,normalized growth,"locus YDR069C, strain doa4, hits give low values",1.06
same,normalized growth,"locus YDR137W, strain rgp1, hits give low values",1.01
same,normalized growth,"locus YDR150W, strain NUM1, hits give low values",0.986
same,normalized growth,"locus YDR159W, strain sac3, hits give low values",0.99
same,normalized growth,"locus YDR195W, strain ref2",1.16 [resistant] (active)
same,normalized growth,"locus YDR297W, strain sur2, hits give low values",1.02
same,normalized growth,"locus YDR334W, strain swr1, hits give low values",1.03
same,normalized growth,"locus YDR335W, strain msn5, hits give low values",1.02
same,normalized growth,"locus YDR363W, strain ESC2, hits give low values",1.02
same,normalized growth,"locus YDR392W, strain spt3, hits give low values",1.1
same,normalized growth,"locus YEL003W, strain gim4, hits give low values",1.02
same,normalized growth,"locus YEL037C, strain rad23, hits give low values",1.01
same,normalized growth,"locus YEL061C, strain CIN8 (second series), hits give low values",1.01
same,normalized growth,"locus YER002W, strain NOP16, hits give low values",1.01
same,normalized growth,"locus YER015W, strain faa2, hits give low values",1.02
same,normalized growth,"locus YER016W, strain bim1, hits give low values",1.01
same,normalized growth,"locus YER111C, strain swi4, hits give low values",1.02
same,normalized growth,"locus YER155C, strain BEM2 (second series), hits give low values",1.13
same,normalized growth,"locus YFR010W, strain ubp6, hits give low values",1.05
same,normalized growth,"locus YGL167C, strain pmr1, hits give low values",1.02
same,normalized growth,"locus YGL173C, strain kem1, hits give low values",1.01
same,normalized growth,"locus YGL227W, strain vid30, hits give low values",1.01
same,normalized growth,"locus YGL240W, strain doc1, hits give low values",1.05
same,normalized growth,"locus YGL253W, strain hxk2, hits give low values",1.01
same,normalized growth,"locus YGR078C, strain PAC10, hits give low values",0.984
same,normalized growth,"locus YHR013C, strain ard1, hits give low values",1.1
same,normalized growth,"locus YHR027C, strain rpn1, hits give low values",1.03
same,normalized growth,"locus YHR030C, strain SLT2, hits give low values",0.971
same,normalized growth,"locus YHR079C, strain IRE1, hits give low values",0.962
same,normalized growth,"locus YHR142W, strain chs7, hits give low values",1.06
same,normalized growth,"locus YJL092W, strain hpr5, hits give low values",1.02
same,normalized growth,"locus YJL095W, strain BCK1 (second series), hits give low values",1.02
same,normalized growth,"locus YJL095W, strain BCK1, hits give low values",1.03
same,normalized growth,"locus YJL115W, strain asf1, hits give low values",1.01
same,normalized growth,"locus YJL129C, strain trk1, hits give low values",1.06
same,normalized growth,"locus YJL154C, strain vps35, hits give low values",1.02
